Measured values reported in the supplement of paper PMC12669032.

test system: Bifidobacterium longum subsp. longum; experiment: growth AUC relative to DMSO control (median of replicates) (fraction); higher = more growth (less inhibition), active = hit call of the paper; details: 20 µM; 24 h;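 active = AUC reduced over 20% with Padj below 0.05 in at least 2 of 3 replicates; inactive = otherwise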
Procedure, shortened: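 Gut bacteria were grown singly in mGAM at 37 °C without oxygen, from OD600 0.05, alongside 20 µM compound in 1% DMSO, and OD600 was read each hour for 24 h. Area under the growth curve was normalised to the median of solvent-only wells per plate, or to row and column medians on the industrial chemical plate. The minimum OD was set to 0 beforehand, and the reported value is the median of three biological replicates grown on separate days.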

Q: `S=C([S-])NCCNC(=S)[S-].[Mn+2]` was tested. Which “growth AUC” value did it give?
A: 0.996 (inactive)

Q: For `COc1ccc(Cl)c(Cl)c1Cl`, which “growth AUC” value is on record?
A: 0.986 (inactive)

Q: `CCCCOC(=O)C(C)Oc1ccc(Oc2ccc(C(F)(F)F)cn2)cc1` (stereo not drawn) was tested. Which “growth AUC” value did it give?
A: 0.681 (active)

Q: Which “growth AUC” value does the source give for `CCCCOCN(C(=O)CS(=O)(=O)[O-])c1c(CC)cccc1CC.[Na+]` here?
A: 1.07 (inactive)

Q: Which “growth AUC” value does the source give for `CC(C)OC(=O)N[C@H](C(=O)N[C@H](C)c1nc2ccc(F)cc2s1)C(C)C` here?
A: 1.06 (inactive)

Q: How did the “growth AUC” value turn out when `Oc1c(Cl)cc(Cl)c(Cl)c1Cc1c(O)c(Cl)cc(Cl)c1Cl` was run?
A: 0.0988 (active)

Q: `COc1ccc(Oc2ccc(NC(=O)N(C)C)cc2)cc1` was tested. Which “growth AUC” value did it give?
A: 0.957 (inactive)

Q: With `CCCCOCCOC(=O)COc1nc(Cl)c(Cl)cc1Cl` as the molecule, how does the “growth AUC” value read?
A: 0.934 (inactive)

Q: Which “growth AUC” value does the source give for `CCSC(=O)N(CC(C)C)CC(C)C` here?
A: 0.842 (inactive)

Q: Which “growth AUC” value does the source give for `C#CC(C)N(C)C(=O)Nc1ccc(Cl)cc1` (stereo not drawn) here?
A: 0.966 (inactive)

Q: With `O=S(=O)(Oc1ccc(Cl)cc1)c1ccccc1` as the molecule, how does the “growth AUC” value read?
A: 1.01 (inactive)

Q: Which “growth AUC” value does the source give for `CC(C)c1nn(C(=O)NC(C)(C)C)c(=O)n1N` here?
A: 0.999 (inactive)

Q: Which “growth AUC” value does the source give for `COC(=O)c1ccc(I)cc1S(=O)(=O)[N-]C(=O)Nc1nc(C)nc(OC)n1.[Na+]` here?
A: 1.01 (inactive)

Q: `C=O` was tested. Which “growth AUC” value did it give?
A: 0.984 (inactive)

Q: Which “growth AUC” value does the source give for `O=C1NCC[n+]2ccccc21.[Br-]` here?
A: 0.972 (inactive)

Q: `CCCCOCCOCCOCc1cc2c(cc1CCC)OCO2` was tested. Which “growth AUC” value did it give?
A: 1.03 (inactive)

Q: For `Cc1ccc(C)c(O)c1`, which “growth AUC” value is on record?
A: 1.05 (inactive)

Q: With `CCNc1nc(N)[nH]c(=O)n1` as the molecule, how does the “growth AUC” value read?
A: 0.986 (inactive)
